CDC25B-CDK2 inh – human CDC25B-CDK2/CyclinA binding inhibition. z-score (no concentration beside the values). HTRF CDC25B-CDK2/CyclinA binding, anti-His/anti-Flag; stronger effect = higher value. AID 1259370. P30305+P24941. 0.72% of 94,000 active; in the data active means z-score above about 3.2
HIV TAR-Tat – HIV-1 TAR-Tat binding disruption; HIV-1 TAR RNA, Tat peptide displacement FRET; stronger effect = higher value; z-score (concentration not given with the values); 0.6% of 100,000 active; active means z-score of 3 or more in at least 2 runs
Of the large screens only hits and unclear results are named; the others gave an inactive call. This is a sample that favours compounds with a hit; in the whole collection about 0.9% have one here.

CCC(=O)n1/c(=N/C(=N)N)nc(C)c2ccc(C)cc21	CDC25B-CDK2 inh 9 (no result: HIV TAR-Tat)
COc1ccc(Br)cc1C1CC(=O)N2CN(Cc3ccco3)CSC2=C1C#N (stereo not drawn)	none
O=C(Cn1c(SCc2cccc(F)c2)nc2ccncc21)NCC1CCCO1 (stereo not drawn)	none
COC(=O)c1c(C)oc2ccc(NS(=O)(=O)c3ccc(Cl)cc3)cc12	none
Cc1onc(-c2ccccc2)c1NC(=O)Nc1ccccc1N1CCOCC1	none (no result: HIV TAR-Tat)
COc1ccc(CC(=O)NN)cc1OC	none (no result: HIV TAR-Tat)
Cc1nc(Nc2ncc3c(n2)CC(c2ccco2)CC3=O)nc2ccccc12 (stereo not drawn)	none
CC1CCCN(C(=O)C2CCCN(S(=O)(=O)c3ccc4c(c3)oc(=O)n4C)C2)C1 (stereo not drawn)	none (no result: HIV TAR-Tat)
COc1ccccc1Cn1cc2c(-c3ccc(F)cc3)nnc-2c2cc3c(cc21)OCO3	none
CCOC(=O)c1c(CCC(=O)O)c2ccccc2n1C	none
CCN(CC)CCNC(=O)Cn1ncc2c3ccccc3n(C)c2c1=O	none (no result: HIV TAR-Tat)
CCN1C(=O)C2(c3ccccc31)C(C(=O)Nc1cccc(SC)c1)CC1CSCN12 (stereo not drawn)	HIV TAR-Tat 20 (no result: CDC25B-CDK2 inh)
O=C1CC(c2ccccc2)=Nc2cccnc2N1	none
CSc1nc2c(c(Nc3ccc(O)c(C(=O)O)c3)n1)CCC2	HIV TAR-Tat 18
COc1ccc(N2C(=O)C3N=NN(Cc4ccc(F)cc4)C3C2=O)cc1 (stereo not drawn)	none
Cc1ccc(CNC(=O)c2cnc3sccn3c2=O)o1	none (no result: CDC25B-CDK2 inh)
C[C@@H]1O[C@@H](O[C@H]2[C@H](Oc3cc(O)c4c(=O)cc(-c5ccc(O)cc5)oc4c3)O[C@H](CO)[C@@H](O)[C@@H]2O)[C@H](O)[C@H](O)[C@H]1O	none (no result: CDC25B-CDK2 inh)
CC(=O)C[n+]1cccc2cccc(O)c21	none (no result: HIV TAR-Tat)
CN1CCN(C(=O)c2c(-c3ccccc3)c(-c3ccccc3)n[nH]c2=O)CC1	none
CCOCc1nc(N2CCCC2)sc1C(=O)O	none
COc1ccc(-c2nnc3c4cc5c(cc4n(Cc4ccccc4)cc2-3)OCCO5)cc1	none
CC(=O)Oc1cccc(O)c1	none (no result: CDC25B-CDK2 inh)
CCc1ccc(N2CSC3=C(C#N)C(c4cccc(F)c4)CC(=O)N3C2)cc1 (stereo not drawn)	CDC25B-CDK2 inh 5.2
Cc1ccc(Nc2nc(-c3ccc(O)cc3)cs2)nc1	none
CCN(CC)c1nc(N)c([N+](=O)[O-])c(Nc2ccccc2F)n1	none (no result: CDC25B-CDK2 inh)
CC(=O)N1c2ccc(S(=O)(=O)N(C)CC(=O)NC3CCCCC3)cc2CC1C (stereo not drawn)	none (no result: CDC25B-CDK2 inh)
O=C(Nc1cc(F)ccc1F)c1ccc(N2CCSc3ncccc32)s1	none (no result: CDC25B-CDK2 inh)
O=C1c2ccccc2C(Nc2ccc(Cl)cc2)N1c1ccc(Cl)cn1 (stereo not drawn)	none
CN(C)CCCNc1cc(N2CCN(c3ccccn3)CC2)c2noc3c2c1C(=O)c1ccccc1-3	HIV TAR-Tat 7.2
CCCNC(=O)c1cc2c(s1)CSC2	none (no result: HIV TAR-Tat)
O=C(O)CCc1nc2ccc(C(=O)O)cc2[nH]1	none
Cn1c(=O)c2cc(C(=O)NC3CCCC3)sc2c2ccccc21	CDC25B-CDK2 inh 3.04
C[C@@H]1O[C@@H](OC2O[C@@H](COc3cc(O)c4c(=O)cc(-c5ccc(O)cc5)oc4c3)[C@@H](O)[C@@H](O)[C@@H]2O)[C@H](O)[C@H](O)[C@H]1O (stereo partly drawn)	none (no result: CDC25B-CDK2 inh)
COc1cc(O)c2c(c1)oc(=O)c1c3cc(O)c(O)cc3oc21	HIV TAR-Tat 38 (no result: CDC25B-CDK2 inh)
Cc1ccc(C(=O)CSc2n[nH]c(-c3ccco3)n2)cc1C	HIV TAR-Tat 15
Cc1ccc(-c2cc(C(=O)N(Cc3ccco3)Cc3cccs3)no2)cc1F	none
NS(=O)(=O)c1ccc(Nc2cc(-c3ccco3)cs2)cc1	CDC25B-CDK2 inh 17.2 (no result: HIV TAR-Tat)
Cc1ccc(-c2c(N3CCN(c4cc(C)ccc4C)CC3)c(=O)c2=O)cc1	none (no result: CDC25B-CDK2 inh)
Nc1ccc(-c2nc3c(Cl)c(N)ccc3[nH]2)cc1	HIV TAR-Tat 3.7
CC1CC(C)CN(C(=O)CN2C(=O)CSc3ccc(S(=O)(=O)N(C)C4CCCCC4)cc32)C1 (stereo not drawn)	none (no result: CDC25B-CDK2 inh)
Cc1ccc(C(=O)Nc2ccc(S(=O)(=O)O)c3cc(S(=O)(=O)O)cc(S(=O)(=O)O)c23)cc1NC(=O)c1cccc(NC(=O)Nc2cccc(C(=O)Nc3cc(C(=O)Nc4ccc(S(=O)(=O)O)c5cc(S(=O)(=O)O)cc(S(=O)(=O)O)c45)ccc3C)c2)c1	CDC25B-CDK2 inh 4.7
COc1ccc(C2CC(=O)N3CN(c4ccc(OC)cc4OC)CSC3=C2C#N)c(OC)c1 (stereo not drawn)	none
O=c1[nH]c2ccc(NCc3ccc(-c4ccccc4)o3)cc2[nH]1	none
N#CC1=C2SCN(c3ccc(Br)cc3)CN2C(=O)CC1c1cccc(F)c1 (stereo not drawn)	CDC25B-CDK2 inh 6.6
O=C(NCc1ccc2c(c1)OCO2)c1ccc2nc(-c3ccco3)c(-c3ccco3)nc2c1	HIV TAR-Tat 60 (no result: CDC25B-CDK2 inh)
N#CC1=C2SCN(c3ccccc3)CN2C(=O)CC1c1cccc(Br)c1 (stereo not drawn)	CDC25B-CDK2 inh 6.9
CCCCn1c(=O)c2c(nc3n2CCN3c2ccc(C)cc2)n(C)c1=O	none (no result: CDC25B-CDK2 inh)
O=C1C[C@@H](c2ccccc2)Oc2cc(O)cc(O)c21	none (no result: CDC25B-CDK2 inh)
Cc1oc2ccc(NS(=O)(=O)c3ccc(Cl)cc3)cc2c1C(=O)O	HIV TAR-Tat 23
O=C(O)c1cc(O)c2c(c1)[C@@H]([C@H]1c3cc(C(=O)O)cc(O)c3C(=O)c3c(O[C@H]4O[C@H](CO)[C@@H](O)[C@H](O)[C@H]4O)cccc31)c1cccc(O[C@H]3O[C@H](CO)[C@@H](O)[C@H](O)[C@H]3O)c1C2=O	HIV TAR-Tat 22 (no result: CDC25B-CDK2 inh)
Cc1cccc(-n2nnc3c(sc4nc(C)ccc43)c2=O)c1	none
CCN(CC)S(=O)(=O)N(CC(=O)O)CC(=O)O	none (no result: CDC25B-CDK2 inh)
O=C1c2ccccc2-c2onc3c(N4CCN(C5CCCCC5)CC4)cc(NCCO)c1c23	none
Oc1cc2c(cc1O)C1c3ccc(O)c(O)c3OCC1(O)C2 (stereo not drawn)	HIV TAR-Tat 28.5 (no result: CDC25B-CDK2 inh)
COC(=O)C1=C(OC(=O)CN2C(=O)CCC2=O)c2ccccc2S(=O)(=O)N1C(C)C	CDC25B-CDK2 inh 6.3
CC(C)CCN(C(C)c1ccco1)S(=O)(=O)c1ccc2c(c1)NC(=O)CS2 (stereo not drawn)	none (no result: CDC25B-CDK2 inh)
CSc1ccccc1C(=O)c1ccccc1C(=O)O	none (no result: HIV TAR-Tat)
COCC1=CC2CC(C1)C[B-]1(C2)Oc2cccc3ccc[n+]1c23 (stereo not drawn)	CDC25B-CDK2 inh 5.2 (no result: HIV TAR-Tat)
CCOC(=O)CC(=O)CSc1nc(C)c2ccc(C)cc2n1	none
O=C(O)c1ccc2nc(-c3cccc(-c4nc5ccc(C(=O)O)cc5[nH]4)c3)[nH]c2c1	CDC25B-CDK2 inh 7.3 (no result: HIV TAR-Tat)
CCCc1cc(=O)n2nc(N(C)CC(=O)NCCOC)sc2n1	none
Cn1c(SCc2ccc(F)cc2)nc(=O)c2c1NC(=O)CC2c1cccc(O)c1 (stereo not drawn)	none
COc1ccc(-c2nnc3c4cc5c(cc4n(Cc4ccccc4F)cc2-3)OCCO5)cc1OC	CDC25B-CDK2 inh 7.3
CSc1cccc(NC(=O)C2CC3CSCN3C23C(=O)N(C)c2ccccc23)c1 (stereo not drawn)	none (no result: CDC25B-CDK2 inh)
O=C(O)c1ccccc1Sc1cc(C(=O)O)c(Sc2ccccc2C(=O)O)cc1C(=O)O	CDC25B-CDK2 inh 14.6 (no result: HIV TAR-Tat)
COc1ccc2c(c1)oc(=O)c1ccccc12	none
O=C1CC(c2ccco2)CC2=C1C(c1ccco1)Nc1ccccc1N2 (stereo not drawn)	none
COc1cc2[nH]c(=O)n(C3CCCC3)c(=O)c2cc1OC	none
O=C(C1CCCN(S(=O)(=O)N2CCCCC2)C1)N1CCN(c2ccccc2)CC1 (stereo not drawn)	HIV TAR-Tat 14.7 (no result: CDC25B-CDK2 inh)
CC1(C)CC(=O)C2=C(C1)Nc1cc3c(cc1C2c1cccc(Cl)c1)OCCO3 (stereo not drawn)	none (no result: HIV TAR-Tat)
CC(Oc1ccc(O)cc1)(P(=O)(O)O)P(=O)(O)O	HIV TAR-Tat 26 (no result: CDC25B-CDK2 inh)
COc1cc(OC)cc(C(=O)Nc2nc3c(s2)CCc2ccc(OC)cc2-3)c1	none
COc1ccc(Cl)cc1NC(=O)NCC1CCN(C2CCCC2)C1 (stereo not drawn)	none
Nc1ccc(-c2nc3ccccc3s2)c(Cl)c1	none
Cc1sc2c(c1C)CSC(C(=O)Nc1ccc(N3CCC(C)CC3)cc1)=C2	none (no result: CDC25B-CDK2 inh)

High-throughput results (PubChem)
